This is one part of a sample in which hits are shown more often than they occur.
NOMO-1 viab – STK33 inhibitor candidate reducing NOMO-1 cell viability; NOMO-1 AML viability, CellTiter-Glo luminescence, 72 h; inhibition, % (test concentration not listed); hit rate 7.5% among 37,000; in the data active = inhibition above about 80%
p53 PUMA act – mutant p53 pathway reactivation; activation, % at 9.98 µM; hit rate 1.5% among 28,000; AID 624151; SW480 PUMA-promoter luciferase; in the data active = activation above about 52%
ID4 binder – binds human ID4 protein on microarray. P47928. small molecule microarray, Flag-ID4 binding, fluorescence F/B. calls only. hit rate 1.2% among 31,000. AID 624137; call rule not given here;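 note: a binder raises fluorescence above local background on the spot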
STK33 inh – inhibitors of human STK33 kinase; Q9BYT3; ADP-Glo luminescence, MBP substrate; inhibition, % at 12.5 µM; hit rate 0.44% among 27,000; in the data active = inhibition above about 20%
Numbers without * were called inactive.

CO[C@H]1[C@H](O)[C@H](O[C@H]2CC[C@]3(C)C4CC[C@]5(C)[C@H](C6=CC(=O)OC6)CC[C@]5(O)C4CC[C@@H]3C2)O[C@@H](C)[C@@H]1O[C@@H]1O[C@H](CO[C@@H]2O[C@H](CO)[C@@H](O)[C@H](O)[C@H]2O)[C@@H](O)[C@H](O)[C@H]1O (stereo partly specified) was read as NOMO-1 viab 119.4*, p53 PUMA act -102.6, ID4 binder inactive and STK33 inh -3.2.
Screening O=c1cccc2n1C[C@H]1CNCC2C1 returned NOMO-1 viab 6.0, p53 PUMA act -4.1, ID4 binder inactive and STK33 inh 4.1.
CC1(CCO)CC(C)(CCc2ccccc2)OO1 (stereo unspecified) was read as ID4 binder inactive.
CSC1=NN1c1cc(C)nc(N)n1 was read as p53 PUMA act 2.1 and ID4 binder inactive.
For C[C@H]1O[C@@H](O[C@H]2[C@@H](O)C[C@H](O[C@H]3[C@@H](O)C[C@H](O[C@H]4CC[C@@]5(C)[C@H](CC[C@@H]6[C@@H]5CC[C@]5(C)[C@@H](C7=CC(=O)OC7)CC[C@]65O)C4)O[C@@H]3C)O[C@@H]2C)C[C@H](O)[C@@H]1O the results were NOMO-1 viab 123.9* and STK33 inh -8.0.
Screening O=C1NC(=O)C(CCc2ccncc2)(CCc2ccncc2)C(=O)N1c1ccccc1F returned NOMO-1 viab -6.5, p53 PUMA act -15.8, ID4 binder inactive and STK33 inh -1.8.
For CC1(C)C2CC(=O)[C@]3(C)C(CC[C@@]4(C)[C@H](c5ccoc5)OC(=O)[C@H]5O[C@]543)[C@@]2(C)C(=O)C[C@H]1O (stereo partly specified) the results were NOMO-1 viab 17.5, ID4 binder inactive and STK33 inh 0.2.
Screening O=C(N[C@H]1CN2CCC1CC2)c1ccc(Cl)cc1 returned p53 PUMA act 12.0 and ID4 binder active.
For C=C1[C@@H](C)[C@H]2[C@H](Cc3ccccc3)NC(=O)[C@]23[C@H](OC(C)=O)C=C[C@](C)(O)C(=O)[C@@H](C)C/C=C/[C@H]3[C@@H]1O the results were NOMO-1 viab 113.8*, p53 PUMA act -66.3 and STK33 inh -12.4.
`CC[C@@H]1/C=C\C=C\C[C@H](C)C(O)[C@](C)(O)C(=O)[C@H](C)C(O)[C@H](C)C(=O)[C@H](C)[C@@H](O)[C@H](C)/C=C/C(=O)O[C@H]2[C@@H](C)[C@@H](CC1)O[C@@]1(CC[C@@H](C)[C@@H](C[C@H](C)O)O1)[C@@H]2C` (stereo partly specified) gave NOMO-1 viab 123.7* and STK33 inh -1.5.
CC1(C)C(C(=O)Nc2ccccc2C(F)(F)F)C1(C)C was read as NOMO-1 viab 8.3 and STK33 inh -1.1.
For C=C1C(=O)O[C@@H]2/C=C(/C)CC/C=C(/C)C[C@@H](OC(=O)/C(=C/CO)CO)C12 (stereo partly specified) the results were NOMO-1 viab 119.4* and STK33 inh -0.9.
For C=CCN1C(=O)/C(=C/c2cc(C)n(-c3ccccn3)c2C)C(=O)NC1=S the results were NOMO-1 viab 111.0*.
For CC(C)c1cc2c(cc1O)[C@@]1(C)C[C@@H](O)CC(C)(CO)C1CC2 (stereo partly specified) the results were NOMO-1 viab 18.2, p53 PUMA act 22.1, ID4 binder inactive and STK33 inh -0.7.
C[C@H](N)C(=O)N[C@@H](C)C(=O)N[C@@H](Cc1ccccc1)C(=O)CCl was read as NOMO-1 viab 114.4*, p53 PUMA act 18.4, ID4 binder inactive and STK33 inh 0.2.
`CCNC(=O)[C@H]1O[C@@H](n2cnc3c(N)ncnc32)C(O)[C@H]1O` (stereo partly specified) gave NOMO-1 viab 0.9, p53 PUMA act 6.6, ID4 binder inactive and STK33 inh 2.8.
`CO[C@@H]1[C@H](O)[C@@H](O[C@@H]2C[C@H]3CC[C@@H]4C(CC[C@]5(C)[C@@H](C6=CC(=O)OC6)CC[C@]45O)[C@@]3(C)[C@H](O)C2)O[C@H](C)[C@@H]1O[C@@H]1O[C@H](CO)[C@@H](O)[C@H](O)[C@H]1O` (stereo partly specified) gave NOMO-1 viab 119.9*, p53 PUMA act -83.8, ID4 binder inactive and STK33 inh -5.5.

Screens from PubChem.
